Source: publication PMC12864922, “TDP-43 directly inhibits mRNA accumulation in neurites through modulation of mRNA stability”
Over roughly 9,900 sequences, “r (bound/input frequency ratio)” has its median near 0.7; the highest 2% begin near 6.5. The entries come from a sample that favours the highest values as a whole.

B1: ENSMUSG00000031028.648|Tub (ssRNA)
RNA: GGGAGUUCUACAGUCCGACGAUCGCUUCGAUAUCCGCAUGCUACCAGGUAGAGCAGAUGAGGCUGAAAUGUAGAGUGUUCUAUAGAGCAUCUCAGUAGCAUAGAAGGAGAAGCCCAGCUCCAACCUCCUGGACCCCAUACUGGUGACCAGCUUGGUGAGGACAGGCAAAAUUUCUCUAGCUGAGAGCACACUUAGCCAGUUUUCACGCCUAGAACAUAUAUGUCGAUUUGCACAUGAUUGUCUUUUCCUAUUUUGGAGUGGUCAGACAUUUUAUUUUUGUUCAAAAUUAUCUGGAGUUUUAGACUCUUGCGGUCGCACUAGUGUGGAAUUCUCGGGUGUCAAGG
B2: ENSMUSG00000032194.138|Kank2 (ssRNA)
RNA: GGGAGUUCUACAGUCCGACGAUCGCUUCGAUAUCCGCAUGCUAUGACUUGGAAAUGACCAACUUACAAGAAGUUAUGCUGACCUCCCUGUUCCCCACGGGGAGUGCUUGGCAGAGGAGACUACUUCUAGAAAUACUUUCAGACCUACAGACAAAAAAGAAAAAAGGCCAUUCCGGAGUGACUCCCAGCAUCACAGCCCAGAACCUCCUCCUCAAAGGAGAGUAAACAGAGACUGUGAUACUGACCAAGUACAGGCGCUCGCUAUGAAGCCCAUAUGUUCCUGAUUAAGAGCUGGCUGGCCUCACUCUUGCGGUCGCACUAGUGUGGAAUUCUCGGGUGUCAAGG
B3: ENSMUSG00000061578.1543|Ksr2 (ssRNA)
RNA: GGGAGUUCUACAGUCCGACGAUCGCUUCGAUAUCCGCAUGCUACACUAUGUAUAUUUGUAUAGAUCAUUUAUAAAGUUUUCUACACUUCUCAAAAAAAAAAAUAUUUCUAACCUUGGCUGUUGGACAGUCUGUGAGCCUGUGAGCCGGCAAGCCUGUUGUUUCUUGUGUUUAGUGCAAUGUUAGUGAGAAUCCAGUGUCUGAGUUAUUAAUGCCAAUAAAGAAUUUGAGAAUUACUGCAUCCGCUGCUGUCACUCCAGGUCAGAACUCUGCUGUUGUCUGUUGGAUGGAAGGAAGCUCCAGAGCUCUUGCGGUCGCACUAGUGUGGAAUUCUCGGGUGUCAAGG
B4: ENSMUSG00000058297.242|Spock2 (ssRNA)
RNA: GGGAGUUCUACAGUCCGACGAUCGCUUCGAUAUCCGCAUGCUAAGGGGACCACACUGAGCAGCUAGGCCCUGAUGCCAUGCCUCAGCACGCCCUCAGACCUCCAGGCCGGGUGGAAGGGGCUUUUACCCAGAUGUCCUGUGGGGUUUUGUGUGUCUAUUGCUCCCCACUUCCCCCUCUCAAAGGAAAUUUCCUUGAUAUAUUUGAUGAAGAAUUCCUUACCUGGGCCUCUGAUACCCUUUGGUACGCGUACGUGUGUGUGGCGCGUAUACGUGUGUGUGUGUGUGUGUGUGUGUGUGUGUGUGCUCUUGCGGUCGCACUAGUGUGGAAUUCUCGGGUGUCAAGG
B5: ENSMUSG00000058297.241|Spock2 (ssRNA)
RNA: GGGAGUUCUACAGUCCGACGAUCGCUUCGAUAUCCGCAUGCUAUAUCAGAGGGGACCACACUGAGCAGCUAGGCCCUGAUGCCAUGCCUCAGCACGCCCUCAGACCUCCAGGCCGGGUGGAAGGGGCUUUUACCCAGAUGUCCUGUGGGGUUUUGUGUGUCUAUUGCUCCCCACUUCCCCCUCUCAAAGGAAAUUUCCUUGAUAUAUUUGAUGAAGAAUUCCUUACCUGGGCCUCUGAUACCCUUUGGUACGCGUACGUGUGUGUGGCGCGUAUACGUGUGUGUGUGUGUGUGUGUGUGUGUGCUCUUGCGGUCGCACUAGUGUGGAAUUCUCGGGUGUCAAGG
B6: ENSMUSG00000058297.244|Spock2 (ssRNA)
RNA: GGGAGUUCUACAGUCCGACGAUCGCUUCGAUAUCCGCAUGCUAUGAGCAGCUAGGCCCUGAUGCCAUGCCUCAGCACGCCCUCAGACCUCCAGGCCGGGUGGAAGGGGCUUUUACCCAGAUGUCCUGUGGGGUUUUGUGUGUCUAUUGCUCCCCACUUCCCCCUCUCAAAGGAAAUUUCCUUGAUAUAUUUGAUGAAGAAUUCCUUACCUGGGCCUCUGAUACCCUUUGGUACGCGUACGUGUGUGUGGCGCGUAUACGUGUGUGUGUGUGUGUGUGUGUGUGUGUGUGUGUGUGUGUGUGAGCUCUUGCGGUCGCACUAGUGUGGAAUUCUCGGGUGUCAAGG
B7: ENSMUSG00000058297.240|Spock2 (ssRNA)
RNA: GGGAGUUCUACAGUCCGACGAUCGCUUCGAUAUCCGCAUGCUAUGUAUCUAUCAGAGGGGACCACACUGAGCAGCUAGGCCCUGAUGCCAUGCCUCAGCACGCCCUCAGACCUCCAGGCCGGGUGGAAGGGGCUUUUACCCAGAUGUCCUGUGGGGUUUUGUGUGUCUAUUGCUCCCCACUUCCCCCUCUCAAAGGAAAUUUCCUUGAUAUAUUUGAUGAAGAAUUCCUUACCUGGGCCUCUGAUACCCUUUGGUACGCGUACGUGUGUGUGGCGCGUAUACGUGUGUGUGUGUGUGUGUGUGCUCUUGCGGUCGCACUAGUGUGGAAUUCUCGGGUGUCAAGG
B8: ENSMUSG00000058297.245|Spock2 (ssRNA)
RNA: GGGAGUUCUACAGUCCGACGAUCGCUUCGAUAUCCGCAUGCUAGCUAGGCCCUGAUGCCAUGCCUCAGCACGCCCUCAGACCUCCAGGCCGGGUGGAAGGGGCUUUUACCCAGAUGUCCUGUGGGGUUUUGUGUGUCUAUUGCUCCCCACUUCCCCCUCUCAAAGGAAAUUUCCUUGAUAUAUUUGAUGAAGAAUUCCUUACCUGGGCCUCUGAUACCCUUUGGUACGCGUACGUGUGUGUGGCGCGUAUACGUGUGUGUGUGUGUGUGUGUGUGUGUGUGUGUGUGUGUGUGUGAGAGAGAGCUCUUGCGGUCGCACUAGUGUGGAAUUCUCGGGUGUCAAGG
B9: ENSMUSG00000058297.243|Spock2 (ssRNA)
RNA: GGGAGUUCUACAGUCCGACGAUCGCUUCGAUAUCCGCAUGCUACCACACUGAGCAGCUAGGCCCUGAUGCCAUGCCUCAGCACGCCCUCAGACCUCCAGGCCGGGUGGAAGGGGCUUUUACCCAGAUGUCCUGUGGGGUUUUGUGUGUCUAUUGCUCCCCACUUCCCCCUCUCAAAGGAAAUUUCCUUGAUAUAUUUGAUGAAGAAUUCCUUACCUGGGCCUCUGAUACCCUUUGGUACGCGUACGUGUGUGUGGCGCGUAUACGUGUGUGUGUGUGUGUGUGUGUGUGUGUGUGUGUGUGUGCUCUUGCGGUCGCACUAGUGUGGAAUUCUCGGGUGUCAAGG
B10: ENSMUSG00000058297.239|Spock2 (ssRNA)
RNA: GGGAGUUCUACAGUCCGACGAUCGCUUCGAUAUCCGCAUGCUAGAACGGUGUAUCUAUCAGAGGGGACCACACUGAGCAGCUAGGCCCUGAUGCCAUGCCUCAGCACGCCCUCAGACCUCCAGGCCGGGUGGAAGGGGCUUUUACCCAGAUGUCCUGUGGGGUUUUGUGUGUCUAUUGCUCCCCACUUCCCCCUCUCAAAGGAAAUUUCCUUGAUAUAUUUGAUGAAGAAUUCCUUACCUGGGCCUCUGAUACCCUUUGGUACGCGUACGUGUGUGUGGCGCGUAUACGUGUGUGUGUGUGUGCUCUUGCGGUCGCACUAGUGUGGAAUUCUCGGGUGUCAAGG
B11: ENSMUSG00000058297.242|Spock2|105:111;209:217;228:260 (ssRNA)
RNA: GGGAGUUCUACAGUCCGACGAUCGCUUCGAUAUCCGCAUGCUAAGGGGACCACACUGAGCAGCUAGGCCCUGAUGCCAUGCCUCAGCACGCCCUCAGACCUCCAGGCCGGGUGGAAGGGGCUUUUACCCAGAUGUCCUGUGGGGUUUACACACACUAUUGCUCCCCACUUCCCCCUCUCAAAGGAAAUUUCCUUGAUAUAUUUGAUGAAGAAUUCCUUACCUGGGCCUCUGAUACCCUUUGGUACGCGUACCACACACACGCGCGUAUACCACACACACACACACACACACACACACACACACCUCUUGCGGUCGCACUAGUGUGGAAUUCUCGGGUGUCAAGG
B12: ENSMUSG00000058297.246|Spock2 (ssRNA)
RNA: GGGAGUUCUACAGUCCGACGAUCGCUUCGAUAUCCGCAUGCUACCCUGAUGCCAUGCCUCAGCACGCCCUCAGACCUCCAGGCCGGGUGGAAGGGGCUUUUACCCAGAUGUCCUGUGGGGUUUUGUGUGUCUAUUGCUCCCCACUUCCCCCUCUCAAAGGAAAUUUCCUUGAUAUAUUUGAUGAAGAAUUCCUUACCUGGGCCUCUGAUACCCUUUGGUACGCGUACGUGUGUGUGGCGCGUAUACGUGUGUGUGUGUGUGUGUGUGUGUGUGUGUGUGUGUGUGUGUGAGAGAGAGAGAGAGCUCUUGCGGUCGCACUAGUGUGGAAUUCUCGGGUGUCAAGG
B13: ENSMUSG00000004113.29|Cacna1b (ssRNA)
RNA: GGGAGUUCUACAGUCCGACGAUCGCUUCGAUAUCCGCAUGCUACACUCACCUUUGAAGAGGCAGUGGCCACCAACUCUGGCCGCUCCUCCAGGACUUCCUAUGUGUCCUCCCUCACUUCCCAAUCCCACCCUCUCCGCCGUGUACCCAAUGGCUAUCACUGCACUUUGGGACUCAGCACUGGCGUCCGGGCGCGGCACAGCUACCACCACCCCGAUCAGGACCACUGGUGCUAGCUGCACCACGACCACCCAUGUACCAGCUCCAUGGGUGAGGGUUCCAGUUGAUGAGUUUUAUCAUCCGCUCUCUUGCGGUCGCACUAGUGUGGAAUUCUCGGGUGUCAAGG

target: TDP-43 (Homo sapiens, UniProt Q13148 1-414); experiment: RNA Bind-n-Seq with designed 260-mer pool; 25 mM Tris-HCl, 150 mM KCl, 3 mM MgCl2, BSA (printed 500 mg/mL), 20 units/mL SUPERase IN; pH not stated; 500 nM RNA pool, 1 h, 4 C; TDP-43 5, 50, 500 nM; high values mean tight binding; settings: protein: recombinant; tags: SBP (GST cleaved off with PreScission; pGEX-GST-SBP)
Method in brief: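 Binding (R) is the ratio of each oligo's mapped-read-normalized abundance in the bound fraction to its abundance in the input. To obtain it, SBP-tagged recombinant TDP-43 (5, 50 or 500 nM) on streptavidin beads was incubated with 500 nM of an in vitro-transcribed 260-nt 3′ UTR oligo pool for 1 h at 4 °C in 25 mM Tris-HCl, 150 mM KCl, 3 mM MgCl2, BSA and SUPERase IN. The RNA retained after washing was released with biotin, then reverse transcribed, amplified by PCR and sequenced.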

Chain of TDP-43 (Q13148 whole entry): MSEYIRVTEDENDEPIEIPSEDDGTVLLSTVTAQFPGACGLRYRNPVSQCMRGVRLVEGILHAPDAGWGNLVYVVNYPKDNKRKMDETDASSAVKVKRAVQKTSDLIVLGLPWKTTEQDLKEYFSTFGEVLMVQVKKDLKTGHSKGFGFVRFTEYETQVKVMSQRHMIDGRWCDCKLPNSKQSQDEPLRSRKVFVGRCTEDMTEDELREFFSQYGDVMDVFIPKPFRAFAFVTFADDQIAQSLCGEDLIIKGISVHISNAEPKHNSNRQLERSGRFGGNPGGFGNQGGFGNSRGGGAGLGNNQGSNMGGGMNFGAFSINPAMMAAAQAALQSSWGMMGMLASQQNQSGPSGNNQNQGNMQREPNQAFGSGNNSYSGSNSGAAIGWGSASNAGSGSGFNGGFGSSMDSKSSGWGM

| Binder | binding signal |
| --- | --- |
| B1 | 0.252 R (bound/input frequency ratio) |
| B2 | 0.253 R (bound/input frequency ratio) |
| B3 | 0.902 R (bound/input frequency ratio) |
| B4 | 6.94 R (bound/input frequency ratio) |
| B5 | 6.46 R (bound/input frequency ratio) |
| B6 | 3.2 R (bound/input frequency ratio) |
| B7 | 5.45 R (bound/input frequency ratio) |
| B8 | 9.24 R (bound/input frequency ratio) |
| B9 | 6.55 R (bound/input frequency ratio) |
| B10 | 3.69 R (bound/input frequency ratio) |
| B11 | 4.83 R (bound/input frequency ratio) |
| B12 | 2.94 R (bound/input frequency ratio) |
| B13 | 0.399 R (bound/input frequency ratio) |
